# According to PubChem BioAssay (NCATS):
# Where “and” joins values, the source holds several entries; their conditions need not be identical. Equal values may be shown once. Records with an inconclusive call do not appear. Unmarked numbers belong to inactive results. Calls of active or inactive are those of the source. Calls come from the whole dose curve; as a rule, active = well fitted curve in the direction sought with a large enough effect; inconclusive = small, poorly fitted or top-dose-only effect, or another doubt; inactive = no such curve, though single readings can be large; an effect the other way counts as inactive or inconclusive.
# Assays:
# [1] = Viability qHTS for spleen associated tyrosine kinase inhibitor (SYKi) naive MV4-11 cells (AID 1963823); note: nearly all actives have a fitted effect of over 40% in size
# Outline: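 CellTiter-Glo luminescence, 10 min room-temperature incubation, gave viability. Cells: naive MV4-11 (500/well), treated 72 hr at 37 C, 5% CO2.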
# [2] = Viability qHTS for spleen associated tyrosine kinase inhibitor (SYKi) drug resistant MV4-11 cells (AID 1963824); note: nearly all actives have a fitted effect of over 35% in size
# Outline: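 SYK-inhibitor-resistant MV4-11 AML cells were seeded at 500 per well onto compound and cultured 72 hours (37 °C, 5% CO2). CellTiter-Glo was then added, and after 10 min at room temperature, luminescence gave viability.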
# [3] = Cellular viability qHTS for adrenocortical cancer (ACC) cell line SW-13 (AID 1963989); conditions: SW-13 ACC cells viability, CellTiter-Glo, 48 h; activity (max response): active compounds read low; note: nearly all actives have a fitted effect of over 65% in size;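 for activity (max response): cells grown in serum-free medium with ITS supplement; % is set by controls: 0 for no effect and ±100 for the full control effect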
# Outline: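 Luminescent ATP read-out (CellTiter-Glo, 20 min at room temperature) measured metabolically competent SW-13 cells after 48 h compound treatment. Final concentrations spanned up to 46 uM; bortezomib served as positive control.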
# [4] = Cellular viability qHTS for adrenocortical cancer (ACC) cell line NCI-H295R (AID 1963990); note: nearly all actives have a fitted effect of over 60% in size
# Outline: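 IC50 and maximal efficacy derive from four-parameter logistic modelling of titration curves, with reads scaled between DMSO-only wells (0%) and doxorubicin hydrochloride (100% inhibition). Compounds spanned up to 46 uM over 48 h.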
# Potency is the fitted concentration of half-maximal effect.
SMILES,Potency [1],Potency [2],activity (max response) [3],Potency [4],Potency [3]
O=C(O)CCC(=O)c1ccc(-c2ccccc2)cc1,inactive,inactive,23%,inactive,–
C/C=C/C[C@@H](C)C(=O)[C@H]1C(=O)N[C@@H](C(C)C)C(=O)N(C)CC(=O)N(C)[C@@H](CC(C)C)C(=O)N[C@@H](C(C)C)C(=O)N(C)[C@@H](CC(C)C)C(=O)N[C@@H](C)C(=O)N[C@H](C)C(=O)N(C)[C@@H](CC(C)C)C(=O)N(C)[C@@H](CC(C)C)C(=O)N(C)[C@@H](C(C)C)C(=O)N1C,6.45 µM (active),4.07 µM (active),4.11%,inactive,–
Cc1ccc(S(=O)(=O)NC(=O)NN2CCCCCC2)cc1,inactive,inactive,-2.59%,inactive,–
CC(C)(C)C1CCC(CC2=C(O)c3ccccc3C(=O)C2=O)CC1 (stereo unspecified),inactive,inactive,12.3%,inactive,–
O=c1oc2c(C3OCCCO3)c(O)ccc2c2c1CNCC2,13.2 µM (active),11.8 µM (active),5.04%,inactive,–
CC(=O)OCC[N+](C)(C)C,inactive,inactive,10.9%,inactive,–
COc1ccc(N2C(=O)N(c3c(C)cccc3Cl)Cc3cnc(Nc4ccc(C5CCN(C)CC5)cc4OC)nc32)nc1,0.934 µM (active),1.48 µM (active),–,17.8 µM (active),2.24 µM (active)
c1ccc2[nH]ccc2c1,inactive,inactive,10.5%,inactive,–
C[N+](C)(C)CC[N+]1(C)Cc2c(Cl)c(Cl)c(Cl)c(Cl)c2C1,inactive,inactive,6.09%,inactive,–
NC(=O)c1nc(F)c[nH]c1=O,inactive,inactive,0.237%,inactive,–
C[N+](C)(C)CCOC(=O)CCC(=O)OCC[N+](C)(C)C,inactive,inactive,11.2%,inactive,–
C[C@@H]1CCN(C(=O)[C@H](CCCN=C(N)N)NS(=O)(=O)c2cccc3c2NC[C@H](C)C3)[C@@H](C(=O)O)C1,inactive,inactive,1.57%,inactive,–
COc1ccc(CNC(=O)Nc2ncc([N+](=O)[O-])s2)cc1,9.34 µM (active),13 µM (active),–,28.2 µM (active),25.1 µM (active)
CC(=O)O/N=C1\C(=O)N(Cc2cc(Cl)ccc2Cl)c2ccc(Cl)cc21,5.9 µM (active),8.33 µM (active),-2.12%,0.562 µM (active),–
CC(=O)Oc1cc(C(C)C)c(OCCN(C)C)cc1C,0.0011 µM (active),inactive,12.6%,inactive,–
C=CC(=O)N1CCC[C@H](n2c(=O)n(-c3ccc(Oc4ccccc4)cc3)c3c(N)ncnc32)C1,1.05 µM (active),1.66 µM (active),–,8.91 µM (active),3.98 µM (active)
CC(C)n1nc(-c2cc3cc(O)ccc3[nH]2)c2c(N)ncnc21,0.116 µM (active),668 nM (active) and 291 nM (active),–,2.31 µM (active) and 10 µM (active),5.8 µM (active) and 14.1 µM (active)
Cc1cc(O)cc2c1O[C@](C)(CCC[C@H](C)CCC[C@H](C)CCCC(C)C)CC2,inactive,inactive,7.62%,inactive,–
C/C=C(/C)C(=O)O[C@H]1C(C)=CC23C(=O)C(C=C(CO)[C@@H](O)[C@]12O)[C@H]1[C@@H](C[C@H]3C)C1(C)C (stereo partly specified),0.0166 µM (active),0.0083 µM (active),-8.96%,inactive,–
